Measured values reported in PubChem BioAssay (NCATS).
A number with no mark means an inactive call. The source made the active and inactive calls. Calls follow the shape of the dose curve; as a rule, active = well fitted curve in the direction sought with a large enough effect; inconclusive = small, poorly fitted or top-dose-only effect, or effect the other way, or another doubt; inactive = no such curve, though single readings can be large or run the other way.

experiment: Inducers of the Endoplasmic Reticulum Stress Response (ERSR) in human glioma: Validation (AID 504836); details: human glioma cells, ER stress response reporter; series mostly up to 38.3 µM; activation: at the top concentration; as to activation: 0% is about no effect
Text: Primary protein unfolding takes place for many diseases, including diabetes and hypoxia, , and triggers a reaction in the cells called ER stress response (ERSR). ). ERSR is designed as a repair mechanism, but ultimately leads to cell death via apoptosis if conditions triggering protein unfolding persist (1). The molecular clue to ERSR activation is the enhancement of the expression of key molecular chaperones, including the glucose regulated protein (GRP) 78. GRP78 is the main sensor for protein folding and the main actuator of the ERSR.
In a collaboration between the Southern Research Institute and the NIH Chemical Genomics Center, a cell based screen was developed that reliably uses GRP78 as a sensor to identify small molecules as inducers of ERSR. In resting conditions, GRP78 binds proteins and acts as a natural repressor. Once unfolded proteins are present in the ER, GRP78 releases some of the repressors and binds to the unfolded proteins. The release of the repressors executes the ERSR program. Using a human glioma cell line in a miniaturized, luminescent format, a high-throughput screen was developed to identify actuators of the ERSR.
(1) Soboloff, J. and S. A. Berger (2002). "Sustained ER Ca2+ depletion suppresses protein synthesis and induces activation-enhanced cell death in mast cells." J Biol Chem 277(16): 13812-20.
NIH Chemical Genomics Center [NCGC]
NIH Molecular Libraries Probe Centers Network [MLPCN]
Assay Submitter (PI): Maurizio Grimaldi, Southern Research Institute
Stable transfected human glioma cell line, U87-MG, are dispensed at density 1000 cells/well into Greiner white solid bottom 1536-well assay plates. Compounds are transferred via Kalypsys pin tool equipped with 1536-pin array (10nl slotted pins, V&P Scientific, San Diego, CA). The assay plates will be incubated for 16 hours and developed by adding appropriate quantities of the Promega Bright Glo reagent. The plates will be incubated at room temperature for 10 minutes prior to being transferred into a ViewLux high-throughput CCD imager (PerkinElmer), wherein end-point measurements of luminescence are acquired.
Potency is read from the fitted curve at half-maximal effect.

Going from `CCCN(CCC)C1CCc2ccc(O)cc2C1` (stereo not given) to `CCCN1CCC[C@H](c2cccc(O)c2)C1`, the “activation” value rises from -2.02% to -1.57%.

Going from `Cn1cnc(CCN)c1` to `NCCc1c[nH]c2ccccc12`, the “activation” value falls from -0.775% to -2.85%.

Compared with `C[C@]12N[C@H](Cc3ccccc31)c1ccccc12`, `Cc1cccc(C#Cc2ccccc2)n1` is lower in “activation” value: -6.11% for the first, -6.45% for the second.

First: C[C@@H](N)Cc1cnc[nH]1
Second: O=C(O)Cc1cnc[nH]1
The “activation” value of the first is lower: -4.36% for the first, -4.26% for the second.

Going from `Clc1ccc(C(c2ccc(Cl)cc2)n2cc[n+](CC(OCc3ccc(Cl)cc3Cl)c3ccc(Cl)cc3Cl)c2)cc1` (stereo not given) to `Clc1cnc(Oc2ccc(Oc3ncc(Cl)cc3Cl)cc2)c(Cl)c1`, the “activation” value falls from -0.773% to -4.32%.

First: CC(=O)NCCc1c[nH]c2ccccc12
Second: CNCCc1c[nH]c2ccc(O)cc12
The “activation” value of the first is lower: -2.66% for the first, -1.9% for the second.

First: Cc1cccc(-c2[nH]c(C(C)(C)C)nc2-c2ccc3nccnc3c2)n1
Second: CC1=NN=C(c2ccc(N)cc2)c2cc3c(cc2C1)OCO3
The “activation” value of the first is higher: -4.45% for the first, -4.62% for the second.

Compared with `NC(CO)C(=O)NNCc1ccc(O)c(O)c1O` (stereo not given), `CNCCc1ccc(O)c(O)c1` is lower in “activation” value: -0.268% for the first, -1.74% for the second.

Going from `O=C(O)[C@@H]1CCN1` to `NC(=O)CN1CC(O)CC1=O` (stereo not given), the “activation” value rises from -2.53% to -0.304%.

First: NCCS
Second: NCCc1c[nH]c2ccc(O)cc12
The “activation” value of the first is higher: -1% for the first, -2.73% for the second.

Compared with `CN[C@@H]1C[C@@H](c2ccc(Cl)c(Cl)c2)c2ccccc21`, `NC1CC1c1ccccc1` (stereo not given) is higher in “activation” value: -5.55% for the first, -0.616% for the second.

Going from `CC(=O)Oc1ccccc1C(=O)O` to `CCCCc1ccc(C(=O)O)nc1`, the “activation” value rises from -2.12% to 0.216%.

First: CC(C[N+](C)(C)C)OC(N)=O (stereo not given)
Second: C[C@@H]1O[C@H](C[N+](C)(C)C)C[C@H]1O
The “activation” value of the first is higher: -4.1% for the first, -4.97% for the second.

Going from `CCOC(=O)C(C)Oc1cccc2c(=O)n(CC(=O)Nc3ccc4c(c3)OCCO4)ccc12` (stereo not given) to `CCN(CC)CCNC(=O)c1ccc(NC(C)=O)cc1`, the “activation” value rises from -3.02% to 6.94%.

Compared with `CC(C)c1ccc2c(c1)c(SC(C)(C)C)c(CC(C)(C)C(=O)O)n2Cc1ccc(Cl)cc1`, `COc1cc2nc(N3CCCN(C)CC3)nc(NC3CCN(Cc4ccccc4)CC3)c2cc1OC` is lower in “activation” value: 2.72% for the first, -9.85% for the second.

First: NC(=NCCC[C@H](N)C(=O)O)N[N+](=O)[O-]
Second: O=C(Cc1ccc(Cl)c(Cl)c1)N1CCCCC1CN1CCCC1 (stereo not given)
The “activation” value of the first is higher: 1.28% for the first, -0.712% for the second.

Compared with `c1ccc2sc(C3(N4CCCCC4)CCCCC3)cc2c1`, `CC[C@@]1(O)C(=O)OCc2c1cc1n(c2=O)Cc2cc3ccccc3nc2-1` is lower in “activation” value: -1.94% for the first, -3.21% for the second.

Going from `C[C@]12C[C@H](O)[C@H]3[C@@H](CCC4=CC(=O)CC[C@@]43C)[C@@H]1CC[C@@H]2C(=O)CO` to `CN1C2CCC1CC(OC(=O)c1cc(Cl)cc(Cl)c1)C2` (stereo not given), the “activation” value rises from -5.64% to -0.809%.

Going from `NC1CCc2cc(O)c(O)cc2C1` (stereo not given) to `Oc1ccc2c3c1O[C@H]1c4[nH]c5c(c4C[C@@]4(O)[C@@H](C2)N(CC2CC2)CC[C@]314)C[C@@]1(O)[C@H]2Cc3ccc(O)c4c3[C@@]1(CCN2CC1CC1)[C@H]5O4`, the “activation” value rises from -0.503% to 0.235%.

With `CC1=C(/C=C/C(C)=C/C=C/C(C)=C/C(=O)O)C(C)(C)CCC1` the “activation” value was 1.14%.

With `C/C=C(/C)C(=O)O[C@H]1C(C)=C2[C@H]([C@@H]1OC(=O)CCCCCCC)[C@@](C)(OC(C)=O)C[C@H](OC(=O)CCC)[C@@]1(O)[C@H]2OC(=O)[C@@]1(C)O` the Potency was 16.5 nM (active).
